Measurements from PubChem BioAssay (Tox21).
Records with an inconclusive call do not appear. Activity calls are given as the source filed them. Unless noted, the call rests on the fitted dose curve; in most records, active means well fitted curve in the direction sought with a large enough effect in the repeat runs; inconclusive means weak or mixed curves; inactive means no such curve, though single readings can be large; an effect the other way counts as inactive or inconclusive.

Legend:
[1] = A CellTox Green Cytotoxicity Assay to monitor cytotoxicity in HEK293 cells - 0 hour (AID 1224869); further: nearly all actives have a fitted effect of over 50% in size
Outline: (§1)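 Seeding of HEK293 cells together with cytotoxicity dye preceded a 5 h incubation at 37 C/5% CO2. Test compounds in DMSO were then added and fluorescence monitored across 40 h.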

[2] = A CellTox Green Cytotoxicity Assay to monitor cytotoxicity in HEK293 cells - 40 hour (AID 1224871); further: nearly all actives have a fitted effect of over 45% in size; further: potency means the concentration at half of the fitted maximal effect
Outline: as §1

[3] = qHTS RealTime-Glo MT Cell Viability Assay in HEK293 cells - 40 hour (AID 1224874); details: RealTime-Glo luminescence; max response: hits give low values; further: nearly all actives have a fitted effect of over 50% in size; further: potency means the concentration at half of the fitted maximal effect
Outline: (§2)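 Tox21 screen in HEK293 using RealTime-Glo MT chemistry, with cells and reagent co-dispensed. Luminescence proportional to viable cell number was captured at intervals during 40 h compound exposure at 37 C.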

[4] = A CellTox Green Cytotoxicity Assay to monitor cytotoxicity in HepG2 cells - 16 hour (AID 1224876); further: nearly all actives have a fitted effect of over 45% in size
Outline: (§3)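 Nonlytic assay: viable cells exclude the dye, so fluorescence scales with cell death. HepG2 at 600 cells/well, compounds added after 5 h, signal read across 40 h.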

[5] = A CellTox Green Cytotoxicity Assay to monitor cytotoxicity in HEK293 cells - 16 hour (AID 1224888); further: nearly all actives have a fitted effect of over 35% in size
Outline: as §1

[6] = qHTS RealTime-Glo MT Cell Viability Assay in HepG2 cells - 0 hour (AID 1224889); further: nearly all actives have a fitted effect of over 50% in size; further: potency means the concentration at half of the fitted maximal effect
Outline: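 HepG2 cells were seeded at 600 cells/well together with NanoLuc luciferase and a cell-permeant prosubstrate, preincubated 5 h at 37 C/5% CO2, then pin-dosed with compounds in DMSO. Nonlytic luminescence from viable cells was read at each time point.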

[7] = A CellTox Green Cytotoxicity Assay to monitor cytotoxicity in HepG2 cells - 8 hour (AID 1224890); further: nearly all actives have a fitted effect of over 45% in size
Outline: as §3

[8] = qHTS assay to identify small molecule antagonists of the estrogen receptor alpha (ER-alpha) signaling pathway using the BG1 cell line in the presence of 0.1 nM 17-beta-estradiol - cell viability counter screen (AID 1259241); further: nearly all actives have a fitted effect of over 40% in size
Outline: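 VM7Luc4E2 cells (endogenous ER-alpha, 4×ERE-luciferase), hormone-starved 5 days in charcoal-stripped FBS, were treated with compounds plus 0.1 nM 17beta-estradiol for 22 hr at 37C; viability read in same wells as CellTiter-Fluor live-cell protease fluorescence.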

[9] = qHTS assay to identify small molecule HDAC inhibitors - cell viability counter screen (AID 1259365); further: series mostly up to about 92 µM; nearly all actives have a fitted effect of over 50% in size
Outline: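 Wild-type HCT-116 cells were seeded at 1,500 per well, incubated overnight at 37 C, then exposed to compounds in DMSO for 2hr. Viability was read by CellTiter-Glo luminescence after 30min at room temperature.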

[10] = qHTS assay to identify small molecule antagonists of the sonic hedgehog signaling (Shh) pathway (AID 1259369; calls by dose curve; further: nearly all actives have a fitted effect of over 45% in size; further: potency means the concentration at half of the fitted maximal effect)
Outline: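 Conditioned medium drives Shh signalling in 3T3Gli1-Luc cells; compounds in DMSO co-applied, 24hr at 37 C, then luciferase luminescence.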

[11] = molecular target: Estrogen receptor (Homo sapiens) (UniProt P03372); experiment: qHTS assay to identify small molecule agonists of the estrogen receptor alpha (ER-alpha) signaling pathway in the presence of an antagonist (AID 1259383; calls by dose curve; further: top concentration of the series differs between compounds; nearly all actives have a fitted effect of over 15% in size)
Estrogen receptor (Homo sapiens), sequence (P03372 whole entry, looked up): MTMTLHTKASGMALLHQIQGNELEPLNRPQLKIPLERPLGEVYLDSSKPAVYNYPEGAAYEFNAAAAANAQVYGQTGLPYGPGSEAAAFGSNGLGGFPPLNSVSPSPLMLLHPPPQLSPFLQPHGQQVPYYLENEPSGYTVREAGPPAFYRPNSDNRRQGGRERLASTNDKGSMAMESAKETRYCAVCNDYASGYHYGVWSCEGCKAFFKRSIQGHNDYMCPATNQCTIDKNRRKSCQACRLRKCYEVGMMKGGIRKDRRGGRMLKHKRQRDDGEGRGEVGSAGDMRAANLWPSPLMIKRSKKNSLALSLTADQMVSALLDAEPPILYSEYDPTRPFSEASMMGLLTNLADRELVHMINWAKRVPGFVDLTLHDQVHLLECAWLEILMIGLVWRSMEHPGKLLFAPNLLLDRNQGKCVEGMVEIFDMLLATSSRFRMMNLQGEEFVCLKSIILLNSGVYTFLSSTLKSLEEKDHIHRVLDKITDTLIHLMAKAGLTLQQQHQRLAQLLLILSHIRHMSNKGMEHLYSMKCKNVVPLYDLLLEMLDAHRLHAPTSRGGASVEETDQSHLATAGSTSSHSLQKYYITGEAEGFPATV
Outline: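 Using VM7Luc4E2 cells seeded 24hr before treatment, antagonist ICI-182,780 (10.0nM final) was added, followed by compounds at 15 concentrations. Plates incubated 22hr; ONE-Glo luminescence quantified reporter activity.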

[12] = molecular target: Voltage-gated inwardly rectifying potassium channel KCNH2 (Homo sapiens) (UniProt Q12809); experiment: Human Ether-a-go-go-Related Gene (hERG) channel small molecule antagonists: fluorescence cell-based qHTS assay (AID 1671200); further: nearly all actives have a fitted effect of over 50% in size; further: potency means the concentration at half of the fitted maximal effect
Voltage-gated inwardly rectifying potassium channel KCNH2 (Homo sapiens), sequence (Q12809 whole entry, looked up): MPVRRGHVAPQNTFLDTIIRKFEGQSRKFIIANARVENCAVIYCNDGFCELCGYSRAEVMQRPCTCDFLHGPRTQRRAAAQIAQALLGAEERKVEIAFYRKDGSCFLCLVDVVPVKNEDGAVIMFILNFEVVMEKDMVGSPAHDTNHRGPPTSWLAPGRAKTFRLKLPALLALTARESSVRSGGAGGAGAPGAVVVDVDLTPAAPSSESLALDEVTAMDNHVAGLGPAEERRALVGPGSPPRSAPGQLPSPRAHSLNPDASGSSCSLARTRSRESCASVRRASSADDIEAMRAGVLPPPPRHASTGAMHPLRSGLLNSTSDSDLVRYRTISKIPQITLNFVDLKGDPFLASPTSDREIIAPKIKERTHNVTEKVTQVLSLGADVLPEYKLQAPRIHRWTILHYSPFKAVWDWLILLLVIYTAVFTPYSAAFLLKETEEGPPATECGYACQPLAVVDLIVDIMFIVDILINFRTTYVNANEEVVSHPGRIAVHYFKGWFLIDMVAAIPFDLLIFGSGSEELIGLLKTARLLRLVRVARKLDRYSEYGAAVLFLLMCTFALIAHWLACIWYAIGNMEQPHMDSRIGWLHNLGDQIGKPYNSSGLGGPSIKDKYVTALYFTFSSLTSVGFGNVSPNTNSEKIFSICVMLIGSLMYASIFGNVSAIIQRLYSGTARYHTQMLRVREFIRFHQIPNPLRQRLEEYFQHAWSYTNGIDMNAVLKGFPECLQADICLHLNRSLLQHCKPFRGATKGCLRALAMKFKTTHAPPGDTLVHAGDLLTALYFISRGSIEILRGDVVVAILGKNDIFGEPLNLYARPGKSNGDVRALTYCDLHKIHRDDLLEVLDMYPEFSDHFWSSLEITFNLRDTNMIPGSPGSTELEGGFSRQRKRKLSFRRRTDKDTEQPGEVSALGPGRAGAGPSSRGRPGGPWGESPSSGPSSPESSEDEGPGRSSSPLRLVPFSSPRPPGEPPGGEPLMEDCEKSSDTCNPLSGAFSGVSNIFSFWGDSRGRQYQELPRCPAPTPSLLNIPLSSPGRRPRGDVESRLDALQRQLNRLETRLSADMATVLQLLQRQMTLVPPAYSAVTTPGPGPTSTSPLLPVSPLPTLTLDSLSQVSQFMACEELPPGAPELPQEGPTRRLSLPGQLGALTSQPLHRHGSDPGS
Outline: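 U2OS cells expressing the channel were plated at 1000 cells/well, incubated overnight at 37 C, then loaded with FluxOR II thallium-sensitive dye for 1 h at room temperature in the dark, with a further 10 min at room temperature before stimulation.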

[13] = qHTS RealTime-Glo MT Cell Viability Assay in HepG2 cells - 40 hour (AID 1224870); further: nearly all actives have a fitted effect of over 50% in size
Outline: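 HepG2 cells mixed with RealTime-Glo MT reagents (NanoLuc plus cell-permeant prosubstrate) were seeded at 600 cells/well, incubated 5 h at 37 C/5% CO2, then pinned with compounds in DMSO; nonlytic luminescence tracked viability during 40 h treatment.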

[14] = qHTS RealTime-Glo MT Cell Viability Assay in HEK293 cells - 0 hour (AID 1224880)
Outline: as §2

[15] = qHTS assay to identify small molecule antagonists of the androgen receptor (AR) signaling pathway using the MDA cell line in the presence of 0.5 nM R1881 - cell viability counter screen (AID 1259242); further: nearly all actives have a fitted effect of over 45% in size
Outline: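 R1881 at 0.5 nM final stimulated MDA-kb2 cells during 16 hr compound treatment at 37C. Cytotoxicity read: CellTiter-Fluor fluorescence after 30 min.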

[16] = qHTS assay to identify small molecule agonists of the sonic hedgehog signaling (Shh) pathway - cell viability counter screen (AID 1259366); further: nearly all actives have a fitted effect of over 50% in size
Outline: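 NIH/3T3-derived 3T3 Gli1-Luc cells (stable Gli1-responsive firefly luciferase reporter) were seeded, rested 4 hr at 37 C/5% CO2, then exposed to compounds in DMSO for 24 hr; viability was read by CellTiter-Fluor fluorescence in the same wells.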

[17] = qHTS assay to identify small molecule agonists of the estrogen receptor alpha (ER-alpha) signaling pathway in the presence of an antagonist - cell viability counter screen (AID 1259386);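 further: series mostly up to about 92 µM; cells exposed to compounds for 22 h at 37 °C before the viability read; nearly all actives have a fitted effect of over 30% in size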
Outline: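 ICI-182,780 at 10.0nM final accompanies the compound titration (15 concentrations, 22hr, 37C) on VM7Luc4E2 cells. The CellTiter-Fluor fluorescence readout runs in the same wells as the luciferase assay.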

[18] = qHTS assay to identify small molecule antagonists of the TGF-beta/Smad signaling pathway - cell viability counter screen (AID 1346824); further: nearly all actives have a fitted effect of over 50% in size
Outline: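 SBE-bla HEK 293T cells were plated overnight at 37 C, then given compounds in DMSO plus TGF-beta1 (added as 0.25 ng/mL solution) for 5 hr. After the bla read, CellTiter-Glo was added to the same wells and luminescence read after 30 min at room temperature.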

[19] = molecular target: Cytochrome P450 2C19 (Homo sapiens) (UniProt P33261); experiment: Cytochrome P450 Family 2 Subfamily C Member 19 (CYP2C19) small molecule antagonists: luciferase reporter qHTS assay (AID 1671197); further: nearly all actives have a fitted effect of over 65% in size; further: potency means the concentration at half of the fitted maximal effect
Cytochrome P450 2C19 (Homo sapiens), sequence (P33261 whole entry, looked up): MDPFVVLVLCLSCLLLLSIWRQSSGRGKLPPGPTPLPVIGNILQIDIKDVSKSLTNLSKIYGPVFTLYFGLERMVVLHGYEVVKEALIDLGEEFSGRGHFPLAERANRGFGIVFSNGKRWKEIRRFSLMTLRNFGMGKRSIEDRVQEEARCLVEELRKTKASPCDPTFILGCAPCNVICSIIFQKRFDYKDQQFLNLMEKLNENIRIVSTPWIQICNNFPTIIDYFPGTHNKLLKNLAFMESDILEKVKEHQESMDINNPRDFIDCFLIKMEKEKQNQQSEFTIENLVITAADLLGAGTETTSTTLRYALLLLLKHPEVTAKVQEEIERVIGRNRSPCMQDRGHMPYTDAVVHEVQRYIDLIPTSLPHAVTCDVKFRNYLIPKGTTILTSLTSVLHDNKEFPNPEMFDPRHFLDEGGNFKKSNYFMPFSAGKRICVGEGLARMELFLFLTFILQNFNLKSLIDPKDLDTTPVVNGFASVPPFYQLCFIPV
Outline: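 Enzyme-substrate mix with proluciferin substrate (P450-Glo CYP2C19 system) preincubated with compounds 10 min at room temperature; NADPH regeneration solution added, 37C for 1 h; detection reagent stops reaction, luminescence read after 20 min. Ketoconazole positive control.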
On the % scale 0 is the no-effect control and ±100 the full control effect.

Cc1nnc2n1-c1sc(CCc3ccc(CC(C)C)cc3)cc1C(c1ccccc1Cl)=NC2C (stereo unspecified)
inactive: Potency [1] | Potency [4] | Potency [5] | Potency [6] | Potency [7] | Potency [8] | outcome [9] | outcome [11]
active: Potency [2] 23.9 µM | Potency [3] 9.52 µM | Potency [10] 21.1 µM | Potency [12] 15.1 µM

O=C1C(I)=CC(=C(c2cc(I)c(O)c(I)c2)c2ccccc2C(=O)O)C=C1I
active: Potency [19] 13.8 µM
inactive: Potency [1] | Potency [13] | Potency [2] | max response [3] -8.4% | Potency [4] | outcome [14] | Potency [5] | Potency [6] | Potency [7] | Potency [8] | Potency [15] | outcome [9] | Potency [16] | outcome [11] | Potency [17] | Potency [18] | Potency [12]

CCN(CC)C(=O)Cl
inactive: Potency [1] | Potency [13] | Potency [2] | max response [3] 13.5% | Potency [4] | outcome [14] | Potency [5] | Potency [6] | Potency [7] | Potency [8] | Potency [15] | outcome [9] | Potency [16] | Potency [10] | outcome [11] | Potency [17] | Potency [18] | Potency [19] | Potency [12]

C[C@]12CC[C@@H](O)C[C@@H]1CC[C@@H]1[C@@H]2CC[C@]2(C)C(=O)CC[C@@H]12
active: Potency [2] 49 µM | Potency [3] 24.5 µM | Potency [6] 34.7 µM | Potency [10] 19.3 µM
inactive: Potency [1] | Potency [13] | Potency [4] | outcome [14] | Potency [5] | Potency [7] | Potency [8] | Potency [15] | outcome [9] | Potency [16] | Potency [17] | Potency [18] | Potency [12]
